# Assay results published in the OligoGym collection.
# Molecular target: NDUFAB1
# Assay: pooled miR-30 sensor sort-seq; sequence = guide strand
# Conditions: shRNA
# Note: reference of the scale not given here.
row,Sequence,sensor-assay potency score (higher = more potent)
1,TACAATTTCTTGTGGACACATT,-0.835
2,TGTAACTCTACCAGGAACCTGC,0.262
3,TTTACTGAAAGCTTCTCTGGGT,0.584
4,TTCTTGTGGACACATTAACTTT,-1.46
5,AAGTCCATCAGAATCACTCTGT,0.545
6,TACAATTTAAATACAAGTCCAT,0.341
7,TTACTGAAAGCTTCTCTGGGTC,0.337
8,TACGTAAAGAACACGGTCCTGG,0.0334

# Molecular target: NDUFC1
# Assay: as above
# Conditions: shRNA
row,Sequence,sensor-assay potency score (higher = more potent)
1,TTGTACTCTAAAATATCTTCAT,-0.343
2,TATATATTCACATATAACTTTT,-0.874
3,TTTGATCGCACTGAAGGGCCGC,-0.255
4,TAGATCCACAAGAAGACAGTGG,0.0941
5,TTTTGTACTCTAAAATATCTTC,-0.163
6,TTGATCGCACTGAAGGGCCGCT,-0.209
7,TAAAATATCTTCATTGTGTTGT,1.09
8,TAGAACTTTGATCGCACTGAAG,-1.43
9,TTTGATGAGATAGATCCACAAG,-1.07
10,TTCATTGTGTTGTTTGATGAGA,-0.384
11,TTGTTTGATGAGATAGATCCAC,-0.545
12,TTTACAACTCAACAGATGGTGA,-0.815

# Molecular target: NEBL
# Assay: as above
# Conditions: shRNA
row,Sequence,sensor-assay potency score (higher = more potent)
1,TTATTTGGTCCTGACATTCTGT,-0.142
2,ATCTCTTTTGTACTTGACCTGA,-0.797
3,TTCAGGTGTATCTGCCACCGTG,-0.9
4,TTCATGTTGAGTGCCATCTTGC,-0.598
5,TTTGTACTTGACCTGACTCTGC,-0.0804
6,TTTATGCCAATACTTATCCAGG,-1.28
7,TTCAATAATAGGAACGCGCAGT,-0.234
8,TTGTCTTAAAAGTATCTTCTAT,-0.254
9,TTGAATCTACATGACATGCAAC,-0.738
10,TAGCTGTGAAGTCAGACCCTAA,-1.2
11,TAGATTTGGTGAATGCTGCATT,0.277
12,TACATGGCTCGGTAGGTCCTTA,-0.857

# Molecular target: NEFH
# Assay: as above
# Conditions: shRNA
row,Sequence,sensor-assay potency score (higher = more potent)
1,TTTGGGTTTAGCGTCTTCCTTC,-0.21
2,TATCTCTATATCCAGAGCCATC,-1.97
3,TAAGCTATCATAATTGTCCATC,-0.916
4,TTCAACTTTGGATTCTTTGGGC,0.436
5,TTTTCTTATCTTCAGCCTCTTC,-0.582
6,TATTGCTAACAGAAATTCCTGT,0.67
7,TTCGACAGCAGGTTCCTTCTTC,0.393
8,TACCTCTGTCTTTTCTTTGGGT,0.0672
